The text below walks through data of PMC7862700, “An all-to-all approach to the identification of sequence-specific readers for epigenetic DNA modifications on cytosine”.

Holding throughout (test): DAPPL (digital affinity profiling via proximity ligation, sequencing); 10 mM Tris-HCl pH 7.5, 50 mM NaCl, 1 mM DTT, 4% glycerol, room temperature, 30 min; GST-TFs on glutathione beads, 16-mer random dsDNA library, 0.1% formaldehyde crosslink after washing; high values mean tight binding
Common to all, as to details: protein: recombinant; tags: N-terminal GST; dsDNA, one strand shown

In one assay the target is T1, FLI1 (Homo sapiens, UniProt Q01543 1-452).
T1 sequence: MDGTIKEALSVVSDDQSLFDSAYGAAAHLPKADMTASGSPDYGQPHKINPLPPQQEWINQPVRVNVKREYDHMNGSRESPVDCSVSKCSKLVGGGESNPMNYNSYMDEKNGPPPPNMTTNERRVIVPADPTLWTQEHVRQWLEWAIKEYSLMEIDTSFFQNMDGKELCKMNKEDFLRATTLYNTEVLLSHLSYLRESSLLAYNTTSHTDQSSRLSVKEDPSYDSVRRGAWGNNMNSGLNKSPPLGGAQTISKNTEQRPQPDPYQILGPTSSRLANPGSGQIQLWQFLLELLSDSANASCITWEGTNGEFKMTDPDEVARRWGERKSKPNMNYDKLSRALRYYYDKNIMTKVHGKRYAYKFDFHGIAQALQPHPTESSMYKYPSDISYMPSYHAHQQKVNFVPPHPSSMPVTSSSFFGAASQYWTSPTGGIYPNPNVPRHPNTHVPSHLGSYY
The procedure, abridged:
(§1)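 Human transcription factors fused to GST were expressed in yeast, captured on glutathione beads, given DNA barcodes and pooled with a GST-only negative control. Pools were incubated with 200 nmole of a 16-mer random double-stranded DNA library in Tris/NaCl/DTT/glycerol buffer at room temperature for 30 min. They were then washed, crosslinked with 0.1% formaldehyde, proximity-ligated (BsaI/T4 ligase, 1 h, 37 °C), PCR-amplified and sequenced on an Illumina NextSeq500. Binding signal is each 6-mer's read frequency for a factor divided by its frequency for the GST control.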

A further assay addresses T2, ELK1 (Homo sapiens, UniProt P19419 1-428).
T2 sequence: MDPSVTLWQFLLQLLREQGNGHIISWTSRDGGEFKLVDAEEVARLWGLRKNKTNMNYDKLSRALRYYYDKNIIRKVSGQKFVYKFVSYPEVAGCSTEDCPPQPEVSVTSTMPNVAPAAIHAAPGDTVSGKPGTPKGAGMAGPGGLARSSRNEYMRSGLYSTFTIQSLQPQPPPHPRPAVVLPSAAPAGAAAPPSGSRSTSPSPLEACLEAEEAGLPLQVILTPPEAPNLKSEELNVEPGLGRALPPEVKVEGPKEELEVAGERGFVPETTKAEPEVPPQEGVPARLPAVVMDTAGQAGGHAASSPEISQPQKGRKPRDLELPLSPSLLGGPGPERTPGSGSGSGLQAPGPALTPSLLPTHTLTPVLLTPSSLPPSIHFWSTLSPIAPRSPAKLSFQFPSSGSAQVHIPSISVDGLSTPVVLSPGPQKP
The procedure, abridged: as §1

Another assay deals with T3, GABPA (Homo sapiens, UniProt Q06546 1-454).
T3 sequence: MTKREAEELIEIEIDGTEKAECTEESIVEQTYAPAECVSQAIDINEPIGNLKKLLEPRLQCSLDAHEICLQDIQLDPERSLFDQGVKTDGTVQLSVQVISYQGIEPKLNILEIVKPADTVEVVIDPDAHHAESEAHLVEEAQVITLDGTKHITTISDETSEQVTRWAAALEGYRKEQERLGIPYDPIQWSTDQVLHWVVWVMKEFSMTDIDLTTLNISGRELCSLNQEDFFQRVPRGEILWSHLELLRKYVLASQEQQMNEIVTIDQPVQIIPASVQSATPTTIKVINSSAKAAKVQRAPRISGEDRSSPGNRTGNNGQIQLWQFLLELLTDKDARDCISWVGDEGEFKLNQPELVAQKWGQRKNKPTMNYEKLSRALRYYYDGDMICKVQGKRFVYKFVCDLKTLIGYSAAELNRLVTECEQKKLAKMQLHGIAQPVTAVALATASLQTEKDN
In short, it runs like this: as §1

The target of the next assay is T4, ERG (Homo sapiens, UniProt P11308 1-479).
T4 sequence: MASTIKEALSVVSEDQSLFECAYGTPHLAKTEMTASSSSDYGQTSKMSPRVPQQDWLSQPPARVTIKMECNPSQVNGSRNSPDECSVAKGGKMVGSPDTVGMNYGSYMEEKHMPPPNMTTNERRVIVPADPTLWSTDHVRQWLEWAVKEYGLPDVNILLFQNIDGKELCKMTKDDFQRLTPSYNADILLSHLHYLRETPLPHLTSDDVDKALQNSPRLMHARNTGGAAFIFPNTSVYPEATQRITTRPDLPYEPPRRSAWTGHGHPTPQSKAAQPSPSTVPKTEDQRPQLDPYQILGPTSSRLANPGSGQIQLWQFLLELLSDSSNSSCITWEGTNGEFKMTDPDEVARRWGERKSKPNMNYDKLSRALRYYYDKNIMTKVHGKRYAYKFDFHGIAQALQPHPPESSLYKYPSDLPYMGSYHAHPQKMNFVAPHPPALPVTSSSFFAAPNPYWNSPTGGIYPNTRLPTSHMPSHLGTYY
In short, it runs like this:
as §1

The next assay concerns the target ELF1 (Homo sapiens, UniProt P32519 1-619). In short, it runs like this:
as §1

For a further assay, the target named is T5, EHF (Homo sapiens, UniProt Q9NZC4 1-300).
T5 sequence: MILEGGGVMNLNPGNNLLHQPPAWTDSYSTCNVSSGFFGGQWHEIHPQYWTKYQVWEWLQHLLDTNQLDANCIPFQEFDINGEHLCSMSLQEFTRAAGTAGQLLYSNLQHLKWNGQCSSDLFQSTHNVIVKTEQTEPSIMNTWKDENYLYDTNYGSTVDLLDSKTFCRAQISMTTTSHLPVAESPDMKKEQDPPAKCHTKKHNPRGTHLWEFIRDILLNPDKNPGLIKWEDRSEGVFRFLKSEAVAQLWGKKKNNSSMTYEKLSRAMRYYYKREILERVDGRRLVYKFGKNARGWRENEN
In short, it runs like this: as §1

For the next assay, the target named is SPI1 (Homo sapiens, UniProt P17947 1-270). In short, it runs like this:
as §1

The target in a further assay is SPIB (Homo sapiens, UniProt Q01892 1-262). In short, it runs like this:
as §1

The next assay addresses T6, ELK3 (Homo sapiens, UniProt P41970 1-407).
T6 sequence: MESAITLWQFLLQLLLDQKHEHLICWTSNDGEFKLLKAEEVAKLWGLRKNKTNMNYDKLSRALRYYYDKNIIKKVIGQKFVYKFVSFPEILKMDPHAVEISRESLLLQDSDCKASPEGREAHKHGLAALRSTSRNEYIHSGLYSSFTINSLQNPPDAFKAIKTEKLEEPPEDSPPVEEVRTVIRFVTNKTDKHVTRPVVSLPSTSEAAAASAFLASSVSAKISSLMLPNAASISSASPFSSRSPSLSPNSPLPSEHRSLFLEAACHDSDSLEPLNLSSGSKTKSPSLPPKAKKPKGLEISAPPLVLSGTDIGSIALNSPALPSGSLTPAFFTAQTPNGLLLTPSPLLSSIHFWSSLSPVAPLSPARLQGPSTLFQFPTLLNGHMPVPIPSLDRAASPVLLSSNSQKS
The procedure, abridged:
as §1

SPIB, sequence (Q01892 whole entry): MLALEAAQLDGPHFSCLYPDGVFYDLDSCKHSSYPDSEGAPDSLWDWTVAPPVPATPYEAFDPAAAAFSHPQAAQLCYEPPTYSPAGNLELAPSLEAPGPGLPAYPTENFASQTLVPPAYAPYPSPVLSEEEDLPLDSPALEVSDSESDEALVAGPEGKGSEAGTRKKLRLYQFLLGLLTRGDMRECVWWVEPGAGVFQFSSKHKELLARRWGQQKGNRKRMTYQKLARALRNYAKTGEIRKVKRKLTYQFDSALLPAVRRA
ELF1, sequence (P32519 whole entry): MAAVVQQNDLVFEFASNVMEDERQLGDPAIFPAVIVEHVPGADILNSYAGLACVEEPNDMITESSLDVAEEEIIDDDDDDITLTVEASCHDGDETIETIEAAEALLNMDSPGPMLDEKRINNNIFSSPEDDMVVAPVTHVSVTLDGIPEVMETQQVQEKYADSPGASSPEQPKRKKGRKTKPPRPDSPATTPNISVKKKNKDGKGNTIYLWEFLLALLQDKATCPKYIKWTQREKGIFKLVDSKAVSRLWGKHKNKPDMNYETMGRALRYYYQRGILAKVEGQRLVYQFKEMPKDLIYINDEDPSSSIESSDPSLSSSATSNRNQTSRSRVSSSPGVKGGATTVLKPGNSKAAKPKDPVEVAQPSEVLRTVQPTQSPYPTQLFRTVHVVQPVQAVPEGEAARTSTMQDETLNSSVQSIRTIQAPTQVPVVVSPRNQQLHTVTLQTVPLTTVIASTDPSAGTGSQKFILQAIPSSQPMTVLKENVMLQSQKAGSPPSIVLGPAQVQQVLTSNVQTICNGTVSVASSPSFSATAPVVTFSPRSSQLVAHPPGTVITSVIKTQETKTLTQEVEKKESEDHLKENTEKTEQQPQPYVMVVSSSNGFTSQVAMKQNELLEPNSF

As to CTGTTC, the binding signal in the assay with FLI1 is 1.47 fold enrichment (6-mer frequency, TF over GST control); in the assay with ELK1, 1.42 fold enrichment (6-mer frequency, TF over GST control); with GABPA, 1.38 fold enrichment (6-mer frequency, TF over GST control); with ERG, 1.39 fold enrichment (6-mer frequency, TF over GST control); in the assay with ELF1, 1.38 fold enrichment (6-mer frequency, TF over GST control); in the assay with EHF, 1.47 fold enrichment (6-mer frequency, TF over GST control). The binding signal with SPI1 was 1.42 fold enrichment (6-mer frequency, TF over GST control); with SPIB, 1.39 fold enrichment (6-mer frequency, TF over GST control); with ELK3 it was 1.47 fold enrichment (6-mer frequency, TF over GST control).
Regarding TGACCG, the binding signal was 1.62 fold enrichment (6-mer frequency, TF over GST control) in the assay with FLI1; 1.48 fold enrichment (6-mer frequency, TF over GST control) with ELK1; 1.59 fold enrichment (6-mer frequency, TF over GST control) in the assay with GABPA; 1.55 fold enrichment (6-mer frequency, TF over GST control) in the assay with ERG; 1.53 fold enrichment (6-mer frequency, TF over GST control) with ELF1; 1.53 fold enrichment (6-mer frequency, TF over GST control) with EHF. In addition, the binding signal with SPI1 is 1.52 fold enrichment (6-mer frequency, TF over GST control); in the assay with SPIB, 1.44 fold enrichment (6-mer frequency, TF over GST control); in the assay with ELK3 it was 1.47 fold enrichment (6-mer frequency, TF over GST control).
As to TCTCGG, the binding signal with FLI1 was 1.69 fold enrichment (6-mer frequency, TF over GST control); with ELK1 it was 1.41 fold enrichment (6-mer frequency, TF over GST control); in the assay with GABPA, 1.5 fold enrichment (6-mer frequency, TF over GST control); with ERG, 1.38 fold enrichment (6-mer frequency, TF over GST control); with ELF1, 1.46 fold enrichment (6-mer frequency, TF over GST control); in the assay with EHF it was 1.29 fold enrichment (6-mer frequency, TF over GST control). Also, the binding signal was 1.52 fold enrichment (6-mer frequency, TF over GST control) with SPI1; 1.44 fold enrichment (6-mer frequency, TF over GST control) with SPIB; 1.42 fold enrichment (6-mer frequency, TF over GST control) with ELK3.
Regarding ATTCAC, the binding signal with FLI1 is 1.23 fold enrichment (6-mer frequency, TF over GST control); in the assay with ELK1, 1.2 fold enrichment (6-mer frequency, TF over GST control); with GABPA it was 1.22 fold enrichment (6-mer frequency, TF over GST control); with ERG, 1.27 fold enrichment (6-mer frequency, TF over GST control); with ELF1 it was 1.34 fold enrichment (6-mer frequency, TF over GST control); in the assay with EHF, 1.2 fold enrichment (6-mer frequency, TF over GST control). For the same sequence, the binding signal with SPI1 is 1.16 fold enrichment (6-mer frequency, TF over GST control); with SPIB, 1.2 fold enrichment (6-mer frequency, TF over GST control); with ELK3 it was 1.35 fold enrichment (6-mer frequency, TF over GST control).
As to GAATTT, the binding signal with FLI1 was 1.21 fold enrichment (6-mer frequency, TF over GST control); with ELK1 it was 1.11 fold enrichment (6-mer frequency, TF over GST control); with GABPA, 1.21 fold enrichment (6-mer frequency, TF over GST control); with ERG it was 1.24 fold enrichment (6-mer frequency, TF over GST control); with ELF1, 1.17 fold enrichment (6-mer frequency, TF over GST control); with EHF, 1.13 fold enrichment (6-mer frequency, TF over GST control). In addition, the binding signal was 1.24 fold enrichment (6-mer frequency, TF over GST control) in the assay with SPI1; 1.28 fold enrichment (6-mer frequency, TF over GST control) with SPIB; 1.19 fold enrichment (6-mer frequency, TF over GST control) with ELK3.
For the sequence CCTTGG, the binding signal is 1.28 fold enrichment (6-mer frequency, TF over GST control) in the assay with FLI1; 1.41 fold enrichment (6-mer frequency, TF over GST control) in the assay with ELK1; 1.34 fold enrichment (6-mer frequency, TF over GST control) in the assay with GABPA; 1.28 fold enrichment (6-mer frequency, TF over GST control) with ERG; 1.28 fold enrichment (6-mer frequency, TF over GST control) with ELF1; 1.37 fold enrichment (6-mer frequency, TF over GST control) in the assay with EHF. Further, the binding signal is 1.24 fold enrichment (6-mer frequency, TF over GST control) in the assay with SPI1; 1.32 fold enrichment (6-mer frequency, TF over GST control) in the assay with SPIB; 1.4 fold enrichment (6-mer frequency, TF over GST control) with ELK3.
As for TTGTTC, the binding signal in the assay with FLI1 was 1.5 fold enrichment (6-mer frequency, TF over GST control); in the assay with ELK1, 1.41 fold enrichment (6-mer frequency, TF over GST control); with GABPA it was 1.53 fold enrichment (6-mer frequency, TF over GST control); with ERG, 1.34 fold enrichment (6-mer frequency, TF over GST control); in the assay with ELF1, 1.44 fold enrichment (6-mer frequency, TF over GST control); with EHF it was 1.64 fold enrichment (6-mer frequency, TF over GST control). Further, the binding signal was 1.51 fold enrichment (6-mer frequency, TF over GST control) in the assay with SPI1; 1.57 fold enrichment (6-mer frequency, TF over GST control) with SPIB; 1.39 fold enrichment (6-mer frequency, TF over GST control) with ELK3.
Regarding ATAATA, the binding signal in the assay with FLI1 was 1.13 fold enrichment (6-mer frequency, TF over GST control); with ELK1, 1.07 fold enrichment (6-mer frequency, TF over GST control); in the assay with GABPA it was 1.18 fold enrichment (6-mer frequency, TF over GST control); in the assay with ERG, 1.17 fold enrichment (6-mer frequency, TF over GST control); with ELF1 it was 1.23 fold enrichment (6-mer frequency, TF over GST control); with EHF, 1.24 fold enrichment (6-mer frequency, TF over GST control). Further, the binding signal with SPI1 is 1.18 fold enrichment (6-mer frequency, TF over GST control); with SPIB, 1.18 fold enrichment (6-mer frequency, TF over GST control); in the assay with ELK3, 1.11 fold enrichment (6-mer frequency, TF over GST control).
